# Where “and” joins values, the source holds several entries; their conditions need not be identical. Equal entries are not always repeated. Records with an inconclusive call do not appear. Where a call stands in place of a potency, no number is given. Values without a mark were called inactive. Calls of active or inactive are those of the source. Unless noted, calls follow the shape of the dose curve; as a rule, active = well fitted curve in the direction sought with a large enough effect; inconclusive = small, poorly fitted or top-dose-only effect, or another doubt; inactive = no such curve, though single readings can be large; an effect the other way counts as inactive or inconclusive.
# How the values were obtained:
# [1] = target: Aldehyde dehydrogenase, mitochondrial (Homo sapiens) (UniProt P05091); assay: qHTS for Inhibitors of the Aldehyde Dehydrogenase Family (ALDH2) Validation screens (AID 2061302; active = well fitted inhibition curve with a large enough effect; title and protocol of this record describe different tests; also: potency is read from the fitted curve at half-maximal effect)
# [2] = target: Aldehyde dehydrogenase, mitochondrial (Homo sapiens) (UniProt P05091); assay: qHTS for Inhibitors of the Aldehyde Dehydrogenase Family (ALDH2) Confirmatory screens (AID 2061303; active = well fitted inhibition curve with a large enough effect; title and protocol of this record describe different tests; also: potency is read from the fitted curve at half-maximal effect; nearly all actives have a fitted effect of over 45% in size)
# [3] = qHTS for Inhibitors of the Aldehyde Dehydrogenase Family (ALDH1A2, ALDH1A3, ALDH2, ALDH3A1) (AID 2061307); also: test system not described further here; potency is read from the fitted curve at half-maximal effect; nearly all actives have a fitted effect of over 50% in size
# [4] = target: Aldehyde dehydrogenase, mitochondrial (Homo sapiens) (UniProt P05091); assay: qHTS for Inhibitors of the Aldehyde Dehydrogenase Family (ALDH2) Primary screen (AID 2061308); also: nearly all actives have a fitted effect of over 55% in size; also: potency is read from the fitted curve at half-maximal effect
# [5] = target: Retinaldehyde dehydrogenase 3 (Homo sapiens) (UniProt P47895); assay: qHTS for Inhibitors of the Aldehyde Dehydrogenase Family (ALDH1A3) Confirmatory screens (AID 2061311); also: potency is read from the fitted curve at half-maximal effect; nearly all actives have a fitted effect of over 60% in size
# [6] = target: Retinaldehyde dehydrogenase 3 (Homo sapiens) (UniProt P47895); assay: qHTS for Inhibitors of the Aldehyde Dehydrogenase Family (ALDH1A3) Primary screen (AID 2061315)
# [7] = target: Aldehyde dehydrogenase 1A1 (Homo sapiens) (UniProt P00352); assay: qHTS for Inhibitors of the Aldehyde Dehydrogenase Family (ALDH1A1) Confirmatory screens (AID 2061316); also: potency is read from the fitted curve at half-maximal effect; nearly all actives have a fitted effect of over 65% in size
# [8] = target: Cellular tumor antigen p53 (Homo sapiens) (UniProt P04637); assay: Primary qHTS for small molecule compounds that upregulate eGFP-tagged delta133p53alpha (in C-terminal) cells. (AID 2060324); also: potency is read from the fitted curve at half-maximal effect
# Chain of Cellular tumor antigen p53 (Homo sapiens) (P04637 whole entry, looked up): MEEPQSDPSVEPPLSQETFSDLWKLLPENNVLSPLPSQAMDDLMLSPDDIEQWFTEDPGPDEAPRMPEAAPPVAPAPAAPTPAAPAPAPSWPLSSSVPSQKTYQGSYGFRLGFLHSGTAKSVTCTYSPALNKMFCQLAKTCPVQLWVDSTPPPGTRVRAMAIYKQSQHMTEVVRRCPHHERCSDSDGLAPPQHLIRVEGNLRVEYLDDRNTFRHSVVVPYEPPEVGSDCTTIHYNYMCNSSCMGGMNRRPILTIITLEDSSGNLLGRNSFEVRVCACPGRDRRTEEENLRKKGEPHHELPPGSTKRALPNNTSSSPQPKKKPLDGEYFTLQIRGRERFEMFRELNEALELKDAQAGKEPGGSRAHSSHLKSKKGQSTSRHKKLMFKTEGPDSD
# Summary of the method: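 Concentration-response screen: compounds titrated onto pre-induced NCI-H358 D133p53a-eGFP cells, incubated one day, fixed with 3.5% PFA. Per-cell GFP peak intensity was gated, then normalized against intraplate controls.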
# [9] = target: Retinaldehyde dehydrogenase 3 (Homo sapiens) (UniProt P47895); assay: qHTS for Inhibitors of the Aldehyde Dehydrogenase Family (ALDH1A3) Validation screen (AID 2061312); also: nearly all actives have a fitted effect of over 45% in size
# [10] = BET inhibitor-based combinations targeting novel dependencies in MECOM-rearranged (r) AML: SET-2 cell line (AID 2202231); conditions: SET-2 AML cells viability, CellTiter-Glo luminescence, 48 h; viability: hits give low values, series mostly up to about 46 µM; also: nearly all actives have a fitted effect of over 35% in size
# Summary of the method: (§1)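 Luminescent ATP readout (CellTiter-Glo) after 48 hr drug exposure gives viability. Curves span 11 concentrations and are normalized to DMSO and empty wells. Activity is reported as area under the curve and its Z-transform within each cell line.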
# [11] = BET inhibitor-based combinations targeting novel dependencies in MECOM-rearranged (r) AML: MV-4-11 cell line (AID 2202233); also: nearly all actives have a fitted effect of over 45% in size; also: potency is read from the fitted curve at half-maximal effect
# Summary of the method: (§2)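 Luminescent ATP readout (CellTiter-Glo, 15 min at room temperature) after 48 hr drug exposure gave viability. Dose-response curves, normalized to DMSO and empty-well controls, were summarized as area under the curve and its mean-centred Z-score.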
# [12] = BET inhibitor-based combinations targeting novel dependencies in MECOM-rearranged (r) AML: HNT-34 cell line (AID 2202234); also: nearly all actives have a fitted effect of over 35% in size; also: potency is read from the fitted curve at half-maximal effect
# Summary of the method: as §2
# [13] = BET inhibitor-based combinations targeting novel dependencies in MECOM-rearranged (r) AML: UCSD-AML1 cell line (AID 2202235); also: nearly all actives have a fitted effect of over 40% in size; also: potency is read from the fitted curve at half-maximal effect
# Summary of the method: as §2
# [14] = BET inhibitor-based combinations targeting novel dependencies in MECOM-rearranged (r) AML: AML-191 cell line (AID 2202236; also: nearly all actives have a fitted effect of over 35% in size; also: potency is read from the fitted curve at half-maximal effect)
# Summary of the method: as §1
# [15] = BET inhibitor-based combinations targeting novel dependencies in MECOM-rearranged (r) AML: AML-194 cell line (AID 2202237; also: nearly all actives have a fitted effect of over 40% in size)
# Summary of the method: as §1
# [16] = BET inhibitor-based combinations targeting novel dependencies in MECOM-rearranged (r) AML: OCI-AML3 cell line (AID 2202232); conditions: Potency: OCI-AML3 viability; also: nearly all actives have a fitted effect of over 35% in size; also: potency is read from the fitted curve at half-maximal effect
# Summary of the method: as §1
# [17] = target: Retinal dehydrogenase 2 (Homo sapiens) (UniProt O94788); assay: qHTS for Inhibitors of the Aldehyde Dehydrogenase Family (ALDH1A2) Confirmation screens (AID 2061314); also: nearly all actives have a fitted effect of over 65% in size
compound,measurement,setting,value
N#Cc1ccc(-c2ccc(CNc3ccc(N4CCC(C#N)CC4)cc3)o2)cc1,Potency,[1],0.631 µM (active)
same,Potency,[2],0.1 µM (active)
same,Potency,[3],1.27 µM (active)
same,Potency,[4],0.1 µM (active)
same,Potency,[5],7.94 µM (active)
same,Potency,[6],inactive
same,Potency,[7],5.04 µM (active)
CCOC(=O)c1ncn2c1CN(C)C(=O)c1cc(F)ccc1-2,Potency,[8],inactive
same,Potency,[1],inactive
same,Potency,[9],inactive
same,viability,[10],114%
same,Potency,[11],inactive
same,Potency,[12],inactive
same,Potency,[13],inactive
same,Potency,[14],inactive
same,Potency,[15],inactive
CCCCCCC(=O)OC1CC(C)(C)NC(C)(C)C1,Potency,[8],inactive
same,Potency,[1],inactive
same,Potency,[9],inactive
CS(=O)(=O)Nc1ccc([N+](=O)[O-])cc1Oc1ccccc1,Potency,[8],inactive
same,Potency,[1],inactive
same,Potency,[9],inactive
same,viability,[10],107%
same,Potency,[11],inactive
same,Potency,[12],inactive
same,Potency,[13],inactive
same,Potency,[15],inactive
COc1ccc(-c2coc3cc(O[C@@H]4O[C@H](CO)[C@@H](O)[C@H](O)[C@H]4O)ccc3c2=O)cc1,Potency,[1],inactive
CCN1/C(=C/C(C)=O)Sc2ccc(OC)cc21,Potency,[8],inactive
same,Potency,[1],inactive
same,Potency,[9],inactive
same,viability,[10],93.6%
same,Potency,[12],18.6 µM (active)
same,Potency,[14],8.33 µM (active)
CC(=O)[C@H]1CCC2C3CC=C4C[C@@H](OS(=O)(=O)O)CC[C@]4(C)C3CC[C@@]21C (stereo not given in full),Potency,[8],inactive
same,Potency,[1],inactive
same,Potency,[9],inactive
CNC[C@H](O)c1ccc(O)c(O)c1,Potency,[8],inactive
same,Potency,[1],inactive
same,Potency,[9],inactive
same,viability,[10],103%
same,Potency,[16],inactive
same,Potency,[12],inactive
same,Potency,[13],inactive
same,Potency,[14],inactive
same,Potency,[15],inactive
NC(=O)c1ncn([C@@H]2O[C@H](CO)[C@@H](O)[C@H]2O)c1O,Potency,[8],inactive
same,Potency,[1],inactive
same,Potency,[9],inactive
same,viability,[10],109% and 121%
same,Potency,[16],inactive
same,Potency,[12],inactive
same,Potency,[13],inactive
same,Potency,[14],inactive
CC1CC2C3CCC4=CC(=O)C=C[C@]4(C)[C@@]3(F)[C@@H](O)C[C@]2(C)[C@@]1(O)C(=O)CO (stereo not given in full),Potency,[8],inactive
same,Potency,[1],inactive
same,Potency,[9],inactive
O=c1c(-c2ccc(O)cc2)coc2cc(O[C@@H]3O[C@H](CO)[C@@H](O)[C@H](O)[C@H]3O)cc(O)c12,Potency,[1],inactive
C/C=C/CC(C)C(O)C1C(=O)NC(CC)C(=O)N(C)CC(=O)N(C)C(CC(C)C)C(=O)NC(C(C)C)C(=O)N(C)C(CC(C)C)C(=O)NC(C)C(=O)NC(C)C(=O)N(C)C(CC(C)C)C(=O)N(C)C(CC(C)C)C(=O)N(C)C(C(C)C)C(=O)N1C (stereo not given),Potency,[8],inactive
same,Potency,[4],inactive
same,Potency,[9],inactive
same,Potency,[6],inactive
COc1cc(-c2coc3cc(OCc4ccccc4)c(OC)c(O)c3c2=O)cc(O)c1OC,Potency,[1],inactive
O=C1Nc2ccc(I)cc2/C1=C/c1cc(Br)c(O)c(Br)c1,Potency,[8],19 µM (active)
same,Potency,[1],inactive
same,viability,[10],96.6%
same,Potency,[16],inactive
same,Potency,[11],inactive
same,Potency,[13],inactive
same,Potency,[14],18.6 µM (active)
same,Potency,[15],inactive
COc1cc2nc(N(C)CCCNC(=O)C3CCCO3)nc(N)c2cc1OC (stereo not given),Potency,[1],inactive
O=C(O)C1CN(CCCP(=O)(O)O)CCN1 (stereo not given),Potency,[8],inactive
same,Potency,[1],inactive
same,Potency,[9],inactive
CO/N=C(\C(=O)N[C@@H]1C(=O)N2C(C(=O)O)=C(CSc3nc(=O)c(O)nn3C)CSC12)c1csc(N)n1 (stereo not given in full),Potency,[8],inactive
same,Potency,[9],inactive
N#Cc1ccc(-c2ccc(CNc3ccc(N4CCC(C(F)(F)F)CC4)cc3)o2)cc1,Potency,[1],0.447 µM (active)
same,Potency,[2],0.0357 µM (active)
same,Potency,[3],0.712 µM (active)
same,Potency,[4],inactive
same,Potency,[17],inactive
same,Potency,[7],6.34 µM (active)
Cc1ccc(/C(=C\CN2CCCC2)c2ccccn2)cc1,Potency,[1],inactive
CCN(CC)CCn1c(=O)c(Cc2ccc(OC)cc2)nc2ccccc21,Potency,[8],inactive
same,Potency,[1],inactive
same,viability,[10],107%
same,Potency,[16],inactive
same,Potency,[11],inactive
same,Potency,[12],inactive
same,Potency,[13],inactive
same,Potency,[14],inactive
same,Potency,[15],inactive
Oc1cc(O)cc(/C=C/c2ccc(O)c(O)c2)c1,Potency,[8],inactive
same,Potency,[16],10.5 µM (active)
same,Potency,[11],10.5 µM (active)
same,Potency,[13],18.6 µM (active)
same,Potency,[14],16.6 µM (active)
Cc1nnc(SCC2=C(C(=O)O)N3C(=O)[C@@H](NC(=O)Cn4cnnn4)[C@H]3SC2)s1,Potency,[1],inactive
CCN(c1nc(N)c(C(=O)N=C(N)N)nc1Cl)C(C)C,Potency,[8],inactive
same,Potency,[1],inactive
same,Potency,[9],inactive
CC(C)NCC(O)c1ccc(O)c(O)c1 (stereo not given),Potency,[11],inactive
CC(C)c1c(C(=O)Nc2ccccc2)c(-c2ccccc2)c(-c2ccc(F)cc2)n1CC[C@@H](O)C[C@@H](O)CC(=O)O,Potency,[11],5.74 µM (active)
CC(C)NCC(O)c1cc(O)cc(O)c1 (stereo not given),Potency,[1],inactive
same,Potency,[9],inactive
O=Nc1c(-c2c(O)[nH]c3ccccc23)[nH]c2ccccc12,Potency,[1],inactive
same,Potency,[9],inactive
NC(N)=[N+]1CCc2ccccc2C1,Potency,[1],inactive
same,Potency,[9],inactive
